This passage reports AC50 and outcome results from PubChem BioAssay (EPA / NIEHS).

Records with an inconclusive call do not appear. The source made the active and inactive calls. How the source made its calls, unless noted: active means hit-call score of the fitted dose curve at least 0.9, where 1 is the maximum; inactive means score below 0.9.

Assay [1] in a line: CCTE_Shafer_MEA_dev_firing_rate_mean: CCTE's Neural Network Formation Assay for Mean Firing Rate, Shafer Lab (AID 2284031).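 Further: curve fitted for loss of firing so AC50 reflects decreased mean firing rate.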 In short, it runs like this:
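Spike frequency (spikes/recording length, averaged over active electrodes) was recorded on days 5, 7, 9 and 12 and collapsed to AUC; rat cortical cultures received compound continuously over 12 days of network development.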

Assay [2] is described as follows: CCTE_Shafer_MEA_dev_per_burst_spike_percent: CCTE's Neural Network Formation Assay for Percent of Spikes in a Burst, Shafer Lab (AID 2284032).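 Further: fitted as a decrease in burst spike percentage below DMSO baseline.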 In short, it runs like this:
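Value is trapezoidal AUC over recordings on days 5, 7, 9 and 12 of the well-mean fraction of spikes falling in single-electrode bursts; rat cortical cultures exposed continuously from plating, treatment renewed DIV 5 and 9, fitted downward against DMSO.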

A short description of assay [3]: CCTE_Shafer_MEA_dev_active_electrodes_number: CCTE's Neural Network Formation Assay for Number of Active Electrodes, Shafer Lab (AID 2284040; active means hit-call score of the fitted dose curve at least 0.9, where 1 is the maximum;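 further: potency for loss of active electrodes versus DMSO so lower counts are hits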). In short, it runs like this: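 Counts electrodes per well firing at least 5 spikes/min, recorded on days 5, 7, 9 and 12 in rat cortical cultures dosed continuously from plating (treatment refreshed DIV 5, 9). Value is the area under the curve over recordings, fitted downward relative to DMSO.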

Assay [4] in a line: CCTE_Shafer_MEA_dev_burst_rate: CCTE's Neural Network Formation Assay for Burst Rate, Shafer Lab (AID 2284042).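 Further: potency for loss of burst rate below DMSO control.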 Put shortly:
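Developmental network assay measuring how 12-day exposure of rat cortical neuron cultures alters bursting on extracellular MEA recordings. Values are AUC of well-mean burst rate across four recording days, relative to DMSO vehicle.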

Assay [5] is described as follows: CCTE_Shafer_MEA_dev_bursting_electrodes_number: CCTE's Neural Network Formation Assay for Number of Bursting Electrodes, Shafer Lab (AID 2284043; active means hit-call score of the fitted dose curve at least 0.9, where 1 is the maximum;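 further: potency is for loss of bursting electrodes relative to DMSO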). Put shortly:
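Number of electrodes reaching ≥1 burst every 2 min was recorded at DIV 5, 7, 9 and 12 and collapsed as trapezoidal area under the curve. Cultures were rat cortical neurons on MEA plates, dosed continuously from plating with medium and treatment refreshed on DIV 5 and 9.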

Assay [6] in a line: CCTE_Shafer_MEA_dev_burst_duration_mean: CCTE's Neural Network Formation Assay for Mean Burst Duration, Shafer Lab (AID 2284045).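 Further: curve fitted for loss meaning shorter burst duration than DMSO.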 Put shortly: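 Mean single-electrode burst duration (first to last spike), averaged over bursting electrodes per well, then integrated as area-under-curve across recordings at days 5, 7, 9 and 12. Rat cortical cultures on MEAs, compound present from plating, refreshed at feeds.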

Assay [7] is described as follows: CCTE_Shafer_MEA_dev_interburst_interval_mean: CCTE's Neural Network Formation Assay for Mean Interburst Interval, Shafer Lab (AID 2284046).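 Further: well-mean interburst interval of bursting electrodes as AUC over four recording days; curve fitted for decrease in interburst interval relative to DMSO.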 In short, it runs like this: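 Network formation assay in primary rat cortical cultures, exposed from DIV 0 to 12. Mean interburst interval per well, integrated as AUC over four recordings.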
Assay [8] can be described thus: CCTE_Shafer_MEA_dev_inter_network_spike_interval_mean: CCTE's Neural Network Formation Assay for Mean Inter-network Spike Interval, Shafer Lab (AID 2284047). Put shortly:
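Compound was given at plating to primary rat cortical neurons and renewed with full medium changes on DIV 5 and 9. Extracellular activity was recorded on days 5, 7, 9, 12; AUC values were fitted for loss relative to DMSO control.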

The nature of assay [9]: CCTE_Shafer_MEA_dev_network_spike_number: CCTE's Neural Network Formation Assay for Number of Network Spikes, Shafer Lab (AID 2284048).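 Further: synchronized bursts across electrodes counted on days 5 7 9 12 and integrated as AUC; fit as a loss of signal meaning fewer network spikes than DMSO.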 In short, it runs like this: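 Number of network spikes (coordinated firing across electrodes) recorded on days 5, 7, 9 and 12 and summarised as area under the curve. Rat cortical cultures on MEA, continuous compound exposure with full medium/treatment exchange at DIV 5 and 9.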

Assay [10] can be described thus: CCTE_Shafer_MEA_dev_network_spike_peak: CCTE's Neural Network Formation Assay for Mean Number of Electrodes in Network Spike, Shafer Lab (AID 2284049).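 Further: fitted for loss of signal meaning fewer electrodes in network spikes than DMSO.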 In short, it runs like this:
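Rat cortical primary culture, 1.5 x 10^5 cells/well, 48-well MEA (16 electrodes/well). Dosing day 0 through DIV 12, full media/compound exchange DIV 5, 9. AxIS adaptive spike detection; AUC over days 5/7/9/12; loss-of-signal vs DMSO.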

Assay [11] is described as follows: CCTE_Shafer_MEA_dev_spike_duration_mean: CCTE's Neural Network Formation Assay for Mean Spike Duration, Shafer Lab (AID 2284051).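 Further: potency for a decrease in mean network spike duration versus DMSO.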 Put shortly:
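With DMSO as baseline, loss of mean network spike duration was scored from extracellular recordings of rat cortical neurons on MEA plates. Exposure spanned plating to DIV 12; the four recording days were collapsed into one AUC value.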

Assay [12] in a line: CCTE_Shafer_MEA_dev_network_spike_duration_std: CCTE's Neural Network Formation Assay for Standard Deviation of Network Spike Duration, Shafer Lab (AID 2284052).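 Further: hits are decreases in network spike duration SD versus DMSO vehicle.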 Put shortly: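 Developing networks of rat cortical neurons were exposed over twelve days in vitro on 48-well MEA plates. Trapezoidal AUC of recordings (DIV 5–12) was analysed for signal loss relative to DMSO vehicle.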

Assay [13] is described as follows: CCTE_Shafer_MEA_dev_per_network_spike_spike_number_mean: CCTE's Neural Network Formation Assay for Mean Number of Spikes in a Network Spike, Shafer Lab (AID 2284053). In short, it runs like this: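 First, rat cortical cells (1.5 x 10^5/well) were seeded onto MEA wells; second, dosing began at plating and was refreshed on DIV 5 and 9; finally, network-spike spike counts across DIV 5–12 were summarized as AUC.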

The nature of assay [14]: CCTE_Shafer_MEA_dev_per_network_spike_spike_percent: CCTE's Neural Network Formation Assay for Percent of Spikes in a Network Spike, Shafer Lab (AID 2284054). Put shortly: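 Metric: fraction of spikes falling in a 0.05 s window at network-spike peaks. Recordings were made on days 5, 7, 9 and 12 and collapsed by trapezoidal AUC. Cultures were rat cortical neurons on MEA plates, dosed continuously from plating, re-dosed at media changes.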

Assay [15] is described as follows: CCTE_Shafer_MEA_dev_LDH: CCTE's Lactate Dehydrogenase Assay for Cytotoxicity in the Neural Network Formation Assay, Shafer Lab (AID 2284068; active means hit-call score of the fitted dose curve at least 0.9, where 1 is the maximum;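 further: exposure for twelve days from plating with re-dosing on DIV 5 and 9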). Put shortly: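 Developing rat cortical networks on MEA plates are exposed to compound for 12 days from plating. LDH activity is measured spectrophotometrically, with DMSO as baseline.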
A short description of assay [16]: CCTE_Shafer_MEA_dev_AB: CCTE's Alamar Blue Assay for Cytotoxicity in the Neural Network Formation Assay, Shafer Lab (AID 2284083; active means hit-call score of the fitted dose curve at least 0.9, where 1 is the maximum;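 further: resazurin reduction fluorescence as viability of cultured neurons; twelve days of exposure from plating with re-dosing on DIV 5 and 9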). In short, it runs like this:
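Cytotoxicity companion to the developmental MEA: primary rat cortical neurons, 12-day exposure starting day 0, compound refreshed DIV 5 and 9; resazurin fluorescence, fitted against DMSO vehicle.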
Background: Alamar Blue is a resazurin reagent that responds to reducing activity.

Assay [17] in a line: CCTE_Shafer_MEA_dev_mutual_information_norm: CCTE's Neural Network Formation Assay for Mutual Information Normalization, Shafer Lab (AID 2284091).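 Further: mutual information between electrodes summarised as area under curve across four recording days; potency is for a decrease in mutual information relative to DMSO.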 In short, it runs like this:
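Shared information across electrodes, tracked on days 5, 7, 9 and 12 of network development and collapsed as trapezoidal area under the curve. Rat cortical cultures were treated continuously from plating, with treatment renewed at feeds on DIV 5 and 9; DMSO baseline, negative-direction fit.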

A short description of assay [18]: IUF_NPC1_viability_72hr: Viability Assessment at 72 hours in the Leibniz Research Institute for Environmental Medicine (IUF) Neural Progenitor Cell Proliferation Assay (NPC1) (AID 2284209). In short, it runs like this:
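Viability was measured by resazurin-to-resorufin fluorescence (alamar blue) after 72 h of continuous exposure without compound renewal. Each well held one hNPC sphere (gestational week 16-19 fetal cortex, 0.25-0.35 mm) cultured in EGF/FGF proliferation medium at 37C and pH 7.2-7.6.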

Assay [19] in a line: CCTE_Mundy_HCI_Cortical_Synap_Neur_Matur_NeuriteSpotCountPerNeuriteLength: CCTE's Synaptogenesis and Neurite Maturation Assay in rat cortical cells for Neurite Spot Count per Neurite Length, Mundy Lab (AID 2284210). In short, it runs like this: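 Synaptophysin spots per unit neurite length, measured by automated imaging of MAP2/synaptophysin/Hoechst-stained neurons. Cultures from rat cortex received chemical at DIV 7 with media change through DIV 12; glial growth arrested by AraC at DIV 5; DMSO baseline.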

Assay [20] in a line: CCTE_Mundy_HCI_Cortical_Synap_Neur_Matur_BPCount: CCTE's Synaptogenesis and Neurite Maturation Assay in rat cortical cells for Branch Point Count, Mundy Lab (AID 2284211). In short, it runs like this: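 HCI read-out of branch points from MAP2/synaptophysin/Hoechst immunofluorescence; rat cortical cultures, AraC DIV 5, dosing DIV 7, fixed DIV 12; fit in positive direction vs DMSO baseline.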

Assay [21] can be described thus: CCTE_Mundy_HCI_Cortical_NOG_NeuriteCount: CCTE's Neurite Outgrowth Assay in rat cortical cells for Neurite Count, Mundy Lab (AID 2284212).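 Further: cells fixed about two days after chemical exposure began.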 Put shortly:
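Rat cortical primary cells; compound added 2 h post-plating, 1/10 dilution of working solution. Anti-betaIII-tubulin/AF488 ICC; ArrayScan neurite count vs DMSO.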

Assay [22] can be described thus: CCTE_Mundy_HCI_Cortical_NOG_NeuriteLength: CCTE's Neurite Outgrowth Assay in rat cortical cells for Neurite Length, Mundy Lab (AID 2284213).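 Further: neurites imaged about 48 to 50 h after chemical exposure began.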 Put shortly: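 First, rat primary cortical cells were plated and, 2 h later, given test chemical as a 1/10 dilution. Finally, βIII-tubulin immunostaining enabled automated imaging of neurite length.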
A short description of assay [23]: CCTE_Mundy_HCI_Cortical_Synap_Neur_Matur_NeuriteLength: CCTE's Synaptogenesis and Neurite Maturation Assay in rat cortical cells for Neurite Length, Mundy Lab (AID 2284214). In short, it runs like this:
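Neurite length quantified by automated high-content imaging of MAP2, synaptophysin and Hoechst staining. Rat cortical cells received chemical from DIV 7 to DIV 12 […], glial growth arrested by AraC at DIV 5; DMSO baseline.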

A word on the AC50: it is the concentration at which the activity in the assay is half-maximal.

With `O=[As]O`, the half-maximal activity concentration (AC50) in [1] was 2140 nM (active); in assay [2] it was 1400 nM (active); in [3], 1410 nM (active); in [4], 2420 nM (active); in assay [5] it was 1230 nM (active); in assay [6], 2500 nM (active). In addition, the AC50 in [7] is 1690 nM (active); in assay [9], 1280 nM (active); in assay [10], 1670 nM (active); in [11], 1140 nM (active); in [12], 1080 nM (active); in assay [13] it was 1140 nM (active). Besides, the AC50 in assay [14] is 1140 nM (active); in assay [15], 1090 nM (active); in assay [16], 1820 nM (active); in assay [17], 1150 nM (active); in assay [18], 2960 nM (active); in [20], 5000 nM (active). Further, the concentration at half-maximal activity (AC50) in [21] is 3320 nM (active); in assay [22] it was 2480 nM (active); in assay [23], 6450 nM (active). The result in assay [8] and in [19] was inactive.
